The supplement of paper PMC6555819

system: VDR homodimer (NR concentration 270 nM); experiment: PBM binding z-score (relative to random genomic background probes); higher = stronger binding; sequences stand for … in GC…GCGATTGACAGCGTAGAATGAAGG
In short: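 Scanned fluorescence from custom Agilent 4×180K protein-binding microarrays was regression-normalized. Binding z-scores use random background probes as reference. Ligand-free nuclear receptor dimers were incubated on the arrays for 1 h and detected with antibodies against each partner (one per run).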

CGTCCAAGGTTAGAGAGGTCAGTGAATGCCGAGT was tested. Which PBM binding z-score did it give?
The PBM binding z-score was 3.15.

TCTAGCTGGCCAGAGGGTCACTCAAGAGGTACGG was tested. Which PBM binding z-score did it give?
The PBM binding z-score was 0.32.

How did the PBM binding z-score turn out when TCTATTAGTTGAGTAGGGCAACCGAAACAGCGGA was run?
Its PBM binding z-score is -0.411.

For GGAACGAGGGCAAAGTTGAGAGCATCTGTCGACG, which PBM binding z-score is on record?
Its PBM binding z-score is 1.38.

With CCTATGAGTTGACCATAAGGGCAACCGAAGCTCG as the sequence, how does the PBM binding z-score read?
The PBM binding z-score was 0.847.

For CAAACTAGGTCACGAAAGGTCAAAGTAGAATGAC, which PBM binding z-score is on record?
Its PBM binding z-score is 3.78.

Which PBM binding z-score does the source give for GCTAGCAGGACATTTGGGTCACTCAATGACGGGC here?
The PBM binding z-score was 0.846.

For GCGACTGGGGCAAAGCAGGTTACCAAAAGGTTGG, which PBM binding z-score is on record?
Its PBM binding z-score is -0.329.

Which PBM binding z-score does the source give for CCTAGTTCGTCAGGAGGTCACACACCGGATATGA here?
The PBM binding z-score was 4.2.

With GCTGCTAGGTCAATTGATGGTCAGCTAAAGCTCG as the sequence, how does the PBM binding z-score read?
Its PBM binding z-score is -0.476.

For TCTTGTACATCAAAGGTTAAGAAAGCCGAAGCCT, which PBM binding z-score is on record?
Its PBM binding z-score is 0.246.

For ACTAGTTGGTCAGCTGACGTCACACACAATTCGG, which PBM binding z-score is on record?
Its PBM binding z-score is -0.472.

For ATATGTAGGTTATCGGGTCGTTCAGTTTGCGCAT, which PBM binding z-score is on record?
The PBM binding z-score was 2.55.

TCTTGTAGATCCATAGAGGTTAAGAAAGTGCGCT was tested. Which PBM binding z-score did it give?
The PBM binding z-score was 0.319.

With TCTGCTAGGTCACCGATGGTCAGCTAATCTGCTA as the sequence, how does the PBM binding z-score read?
Its PBM binding z-score is -0.0284.

AGTCAAAGTTCAGGACGAGCTAACGTAAAGCACG was tested. Which PBM binding z-score did it give?
The PBM binding z-score was 1.5.

With ACTATGAGTTGACTTAGGGCAACCGATACGACGC as the sequence, how does the PBM binding z-score read?
Its PBM binding z-score is 1.26.

For CCTACTGGGCCAAAAAGGTCATTGACGCCGATAA, which PBM binding z-score is on record?
The PBM binding z-score was 2.4.

Which PBM binding z-score does the source give for GCGACTGGGGCACCAGCAGGTTACCATAACTTAA here?
Its PBM binding z-score is -0.699.

With TGTCAAAGTTCAAGGGTAACGTAAGTATCCACAC as the sequence, how does the PBM binding z-score read?
Its PBM binding z-score is 3.21.

CCTACTGGGTCAAAAAGGTCATTGATGCCGATAA was tested. Which PBM binding z-score did it give?
The PBM binding z-score was 4.79.

Which PBM binding z-score does the source give for TTACCAGGGTGAGCTGAGGTCGTTGATCCAACTC here?
The PBM binding z-score was 2.47.

How did the PBM binding z-score turn out when TCTTGTACATCAACAGGAGGTTAAGAAAGATCGA was run?
The PBM binding z-score was 0.136.

Which PBM binding z-score does the source give for TCTTGTAGATCAACAGGAGGTTATGAAAGATCGA here?
The PBM binding z-score was -0.167.

TCATATAGGTAATACAGGTGGAAGTCGGCATCTA was tested. Which PBM binding z-score did it give?
Its PBM binding z-score is 0.547.

GCTATTAGTTGAAAGGGCCACCGAATGATTCTCG was tested. Which PBM binding z-score did it give?
The PBM binding z-score was 0.169.

CCTATTAGTTGACTATAAGGGCAACCGAAGCTCG was tested. Which PBM binding z-score did it give?
Its PBM binding z-score is 0.425.

Which PBM binding z-score does the source give for TATACAGGGTCAAAGGACAGAGTACGAATGTCGA here?
The PBM binding z-score was 2.76.

For CCTCGGAGGACAACAAGAGGTCAGAGCTGCCAGA, which PBM binding z-score is on record?
Its PBM binding z-score is 1.54.

With TCTATTAGTTGAAGCGCAACCGACGAGTCCGTTT as the sequence, how does the PBM binding z-score read?
The PBM binding z-score was 0.818.

For ACAATGAGGTTATACGTAGATCAGGGAAGAAAGT, which PBM binding z-score is on record?
Its PBM binding z-score is 1.28.

With ATCTCTAGGTAACCAAGTTAAGTGAATGCCGAAC as the sequence, how does the PBM binding z-score read?
Its PBM binding z-score is -0.108.

For ATCTCCAGGTAACCAAGTTCAGTGAATGCCGAAC, which PBM binding z-score is on record?
The PBM binding z-score was 3.04.

With TCTACTAGGTCAGTTGGTCAGCTAACGAGCTGCC as the sequence, how does the PBM binding z-score read?
Its PBM binding z-score is 0.162.

For GCATATAGGTAATACAAGTTGAAAGTCCGATTGT, which PBM binding z-score is on record?
The PBM binding z-score was 0.193.

With TAGCCTAGGTCATGGGCCAATATACCACGCGAAC as the sequence, how does the PBM binding z-score read?
The PBM binding z-score was 0.541.

GCGACTGGGGCAAAGCAGGTTACCCTAAGGTTGG was tested. Which PBM binding z-score did it give?
Its PBM binding z-score is -0.641.

For CAAACTAGGTCACCGGAACGTCAAAGTCCGCATG, which PBM binding z-score is on record?
The PBM binding z-score was 1.08.

For ATCTCTAGTTAAAAGTTCAGTGAATCCCGAGGAT, which PBM binding z-score is on record?
Its PBM binding z-score is 2.12.

With ATACCAAGGAGATCGTGAGGTCGTTGATACTAAC as the sequence, how does the PBM binding z-score read?
The PBM binding z-score was 3.26.
